pPAFAH inh: pPAFAH enzyme inhibitors, primary screen, biochemical, fluorescence polarization, human; AID 463082, 2010; inhibition, % at 3.39 µM; recombinant pPAFAH, FP-rhodamine probe fluorescence polarization; 1.5% of 330,000 active; Platelet-activating factor acetylhydrolase (Homo sapiens), Q13093;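 active means inhibition above the mean inhibition across the screen plus 3 SD, cut at about 25% in these data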;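 further: inhibitors block binding of the rhodamine activity-based probe so polarization drops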
PAFAH1B2 FP inh: PAFAH1B2 enzyme inhibitors, primary screen, biochemical, fluorescence polarization, human; 1.2% of 340,000 active; inhibition, % at 3.39 µM; AID 492953, 2010; Platelet-activating factor acetylhydrolase IB subunit alpha2 (Homo sapiens), P68402; recombinant PAFAH1B2, FP-rhodamine activity probe;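 active means inhibition above the mean of all tested compounds plus 3 SD, cut at about 24% in these data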
Target sequence (P68402 whole entry, looked up): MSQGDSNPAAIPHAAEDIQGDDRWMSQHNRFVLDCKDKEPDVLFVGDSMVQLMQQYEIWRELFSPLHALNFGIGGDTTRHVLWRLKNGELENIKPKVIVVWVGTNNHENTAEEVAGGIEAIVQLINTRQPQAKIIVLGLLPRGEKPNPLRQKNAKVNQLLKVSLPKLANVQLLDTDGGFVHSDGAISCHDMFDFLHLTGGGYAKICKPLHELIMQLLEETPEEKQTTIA
PME-1 primary: PME-1 inhibitors via competitive probe labeling, primary screen, biochemical, fluorescence polarization, FP-Rh probe, HTS. recombinant PME-1. inhibition, % at 5.9 µM. 0.53% of 320,000 active;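 active means inhibition above the campaign mean of all compounds plus 3 SD, cut at about 26% in these data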;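 further: competitive labeling of PME-1 active site by serine hydrolase directed probe; inhibitors block probe labeling so polarization falls and inhibition rises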
Target sequence (Q9Y570 whole entry, looked up): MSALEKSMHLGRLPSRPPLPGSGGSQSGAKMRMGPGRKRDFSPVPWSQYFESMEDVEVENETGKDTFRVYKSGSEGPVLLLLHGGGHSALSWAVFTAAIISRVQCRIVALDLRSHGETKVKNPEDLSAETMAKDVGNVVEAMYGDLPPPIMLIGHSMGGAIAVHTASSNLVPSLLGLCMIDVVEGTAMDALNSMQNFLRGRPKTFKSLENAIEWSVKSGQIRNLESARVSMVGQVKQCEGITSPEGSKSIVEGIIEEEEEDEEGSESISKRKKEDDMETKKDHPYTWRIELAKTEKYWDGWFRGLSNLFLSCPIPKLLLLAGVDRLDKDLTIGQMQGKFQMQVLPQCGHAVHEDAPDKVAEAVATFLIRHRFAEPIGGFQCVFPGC
PAFAH2 inh: PAFAH2 enzyme inhibitors, primary screen, biochemical, fluorescence polarization, human | Platelet-activating factor acetylhydrolase 2, cytoplasmic (Homo sapiens), Q99487 | recombinant PAFAH2, FP-rhodamine activity probe | inhibition, % at 3.39 µM | 0.99% of 340,000 active | AID 492956, 2010;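 active means inhibition above the mean over all tested compounds plus 3 SD, cut at about 30% in these data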;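 further: inhibitors block probe labeling of enzyme so polarization drops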
Fam108B counter: mouse Fam108B serine hydrolase inhibitors, primary screen, counter-screen for RBBP9 inhibitor project, biochemical, fluorescence polarization; recombinant Fam108B, FP-Rh probe fluorescence polarization; inhibition, % at 9.51 µM; 0.33% of 300,000 active;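 active means inhibition above the screen mean inhibition plus 3 SD, computed separately per campaign, cut at about 18% in these data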;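 further: inhibitors lower polarization as less probe binds the enzyme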
PAFAH1B3 FP inh: PAFAH1B3 enzyme inhibitors, primary screen, biochemical, fluorescence polarization, human | 0.28% of 340,000 active | recombinant PAFAH1B3, FP-rhodamine probe | Platelet-activating factor acetylhydrolase IB subunit alpha1 (Homo sapiens), Q15102 | inhibition, % at 3.39 µM | AID 492972, 2010;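 active means inhibition above the screen-wide average of all tested compounds plus 3 SD, cut at about 25% in these data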
pPAFAH FP conf: pPAFAH (PLA2G7) enzyme inhibitors, confirmation, biochemical, fluorescence polarization, human; shares compounds with pPAFAH inh; recombinant pPAFAH, FP-Rh probe fluorescence polarization; inhibition, % at 3.39 µM; 72% of 2,300 active;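 active means mean inhibition of the triplicate above the hit cutoff set for the earlier primary screen, cut at about 25% in these data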
Large screens that a line does not name were inactive (follow-up assays come after a bar, where shown). Sampled rows, rich in hits. Any-hit rate of the full collection: about 2.9%.

CC(=O)Nc1ccc(C(O)(C(F)(F)F)C(F)(F)F)cc1	none
COc1c(C)cc(C(=O)C2CCCN(C(=O)c3ccoc3)C2)cc1C (stereo not given)	none
O=C1NC(=Nc2ccc3ccccc3c2)S/C1=C/c1ccco1	pPAFAH inh 55.2 | pPAFAH FP conf inactive
COc1cccc(CN2CCNC(=O)C2CC(=O)N(C)C2CCCCC2)c1 (stereo not given)	none
O=C(O)CN1C(=O)/C(=C\c2cc(Br)ccc2OCc2ccc([N+](=O)[O-])cc2)SC1=S	pPAFAH inh 59 | pPAFAH FP conf 58
COc1ccc(-n2ncc3c(=O)n(CC(=O)NC(C)C)cnc32)cc1	pPAFAH inh 35.6 | pPAFAH FP conf inactive
S=c1[nH]nc(C2COc3ccccc3O2)o1 (stereo not given)	pPAFAH inh 44.3 | pPAFAH FP conf inactive
O=C(O)CN1C(=O)/C(=C\c2cc(Br)ccc2OCc2ccccc2F)SC1=S	pPAFAH inh 52, PAFAH2 inh 31 | pPAFAH FP conf 67
CCNc1nc(Oc2c(Cl)cccc2Cl)cc(C(F)(F)F)n1	none
CCCCC1CC(/C(C)=N/NC(N)=O)OC1=O (stereo not given)	pPAFAH inh 58.2 | pPAFAH FP conf inactive
Cc1ccc(C)c(NC2=C(Cl)C(=O)OC2OC(=O)c2ccco2)c1 (stereo not given)	none
CCOC(=O)C1Nc2ccc(Br)cc2C2C=CCC12 (stereo not given)	pPAFAH inh 35 | pPAFAH FP conf inactive
COc1cc(C(=O)NCCCN2CCCC2=O)cc(Br)c1OCc1ccccc1	pPAFAH inh 79.4 (no result: Fam108B counter) | pPAFAH FP conf inactive
COc1ccccc1N(CC(=O)NCC1CCCO1)C(=O)CNS(=O)(=O)c1ccc(C)cc1 (stereo not given)	none
COc1cc(/C=N/NC(=O)c2ccccc2)ccc1O	none
CCOC(=O)CN1C(=O)S/C(=C/c2ccco2)C1=O	none
Cc1ccc(C)n1/N=C1/NC(=O)CS1	pPAFAH inh 39.5, PAFAH2 inh 38.9 | pPAFAH FP conf inactive
O=C(Oc1nsnc1N1CCOCC1)N1CCOCC1	pPAFAH inh 84.9, PAFAH2 inh 30.7 | pPAFAH FP conf 89.1
NC(=S)NN=Cc1ccc(-c2ccc(S(=O)(=O)Nc3ncccn3)cc2)o1	pPAFAH inh 40.3, PAFAH2 inh 33.6, PAFAH1B3 FP inh 30.6 (no result: PME-1 primary, Fam108B counter) | pPAFAH FP conf inactive
O=S(=O)(Nc1ccc(N=Nc2ccccc2)cc1)c1ccccc1	pPAFAH inh 67 | pPAFAH FP conf 70
COCCNC(=O)/C(C#N)=C/c1cc(C)n(-c2ccc(C)cc2)c1C	pPAFAH inh 55 | pPAFAH FP conf 52
Cc1ccc(-c2ccccc2NC(=O)CCl)o1	none
Cc1ccc(C(=O)NC2CCCc3ccccc32)o1 (stereo not given)	none
O=C(c1cnc2n(c1=O)CCS2)N1CCN(c2ccc(Cl)c(Cl)c2)CC1	none
CCOc1ccc(-c2c(C(=O)N/N=C/c3ccncc3)nnn2-c2nonc2N)cc1	none
COc1ccc(S(=O)(=O)NCC2CCCN(C(=O)C=C(C)C)C2)cc1 (stereo not given)	none
CCOc1ccc(NS(=O)(=O)c2ccc3[nH]c(=O)oc3c2)cc1	pPAFAH inh 55 | pPAFAH FP conf 52
Cc1ccc(C(=O)NCCCc2ccccc2)c(Cl)c1	none
CCOC(=O)c1c(NC(=O)CCS(=O)(=O)c2ccccc2)sc2c1CCN(C)C2	none
C/C(NC1CCCC1)=C(/C#N)C(N)=O	none
Cc1ccc(NC(=O)N/C=C/c2ccccc2)cc1	pPAFAH inh 39.4 | pPAFAH FP conf inactive
O=C1c2nc3cc(-c4ccco4)[nH]n3c(=O)c2CN1Cc1ccccc1	pPAFAH inh 35 (no result: PAFAH1B2 FP inh, PAFAH2 inh, PAFAH1B3 FP inh) | pPAFAH FP conf inactive
Cc1cc2cc(CNS(=O)(=O)c3ccccc3)ccc2n1C	pPAFAH inh 47.2 | pPAFAH FP conf 35.1
CCc1ccccc1OCC(=O)Nc1cccc(S(=O)(=O)N2CCCC2)c1	none (no result: pPAFAH inh, PME-1 primary, Fam108B counter)
O=C(COc1coc(CN2CCN(c3ccccc3)CC2)cc1=O)Nc1cccc(F)c1	none
CCCCn1c(N)c(N(CCOC)C(=O)c2ccc(-c3cccc(C(F)(F)F)c3)o2)c(=O)[nH]c1=O	pPAFAH inh 39 | pPAFAH FP conf inactive
CC(C(=O)N(C)C1CCS(=O)(=O)C1)N1C(=O)/C(=C/c2ccco2)SC1=S (stereo not given)	none
Cc1cccc(C)c1NC(=O)CN(C)C(=O)c1cc(S(=O)(=O)N(C)C)ccc1N1CCCC1	pPAFAH inh 35.3 | pPAFAH FP conf inactive
CC(NCC(c1ccco1)N1CCCCC1)C(=O)NC1CCCC1 (stereo not given)	none
COc1ccc(S(=O)(=O)O)cc1P(=O)(c1ccccc1)c1ccccc1	none
CCCC1=NN2C(=N)/C(=C\c3ccc(SCc4ccco4)o3)C(=O)N=C2S1	pPAFAH inh 60 | pPAFAH FP conf 61
COc1cc([N+](=O)[O-])cc(/C=N/NC(=O)c2cc(-c3ccccc3)nc3ccccc23)c1O	pPAFAH inh 36 | pPAFAH FP conf 35
Nc1ccc2c(c1)C/C(=C/c1ccco1)C2=O	pPAFAH inh 84 | pPAFAH FP conf inactive
CCCCc1ccc(NC(=O)CSCc2cc(=O)[nH][nH]2)cc1	pPAFAH inh 36.3 | pPAFAH FP conf inactive
O=C(Oc1nsnc1N1CCOCC1)N1CCCCC1	pPAFAH inh 57.1 | pPAFAH FP conf 50.1
COc1ccccc1CC(=O)NNS(=O)(=O)c1cccc([N+](=O)[O-])c1	none
O=C(COC(=O)c1ccc2c(c1Cl)C(=O)c1ccccc1C2=O)NC1CC1	pPAFAH inh 53.6, PAFAH2 inh 34.2 | pPAFAH FP conf 43.8
CC(C)(C)c1ccc(/C=N/OCC(=O)NCc2ccccc2)cc1	none
CC1NC(=O)NC1CCCCCC(=O)NCCc1ccccc1 (stereo not given)	none
O=C(O)C1Nc2c(Cl)cc(Cl)c(Cl)c2C2C=CCC12 (stereo not given)	pPAFAH inh 41, PAFAH2 inh 55 | pPAFAH FP conf 33
Cc1ccc(/C=C/c2nc3ccccc3c(=O)[nH]2)cc1	none

Source: PubChem
